Results as given in PubChem BioAssay (NCI).
About 83,000 compounds went through this panel and 20% of them were active in at least one assay; those are over-represented in the sample as a whole.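 Growth was measured after 48 h exposure to one concentration of compound in 96-well plates. Values under 10 count as active.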 Values without a mark were called inactive. Active and inactive are the calls of the source.

Assays:
Assay in all cases: NCI-60 one-dose screen, 48 h (100 = growth as untreated, 0 = no growth, -100 = all killed)
Conditions in all cases: 10 µM unless noted
[1] = tested on: NCI-H23 lung
[2] = tested on: NCI-H226 lung
[3] = tested on: NCI-H322M lung
[4] = tested on: HOP-62 NSCLC
[5] = tested on: NCI-H460 lung
[6] = tested on: HOP-92 NSCLC
[7] = tested on: NCI-H522 lung
[8] = tested on: A549/ATCC NSCLC
[9] = tested on: 786-0 renal
[10] = tested on: COLO 205 colon
[11] = tested on: DU-145 prostate
[12] = tested on: K-562 leukemia
[13] = tested on: MALME-3M melanoma
[14] = tested on: MDA-MB-231 breast
[15] = tested on: SF-268 CNS
[16] = tested on: SF-295 CNS
[17] = tested on: SF-539 CNS
[18] = tested on: M14 melanoma
[19] = tested on: UACC-257 melanoma
[20] = tested on: RXF 393 renal

SMILES	growth [1]	growth [2]	growth [3]	growth [4]	growth [5]	growth [6]	growth [7]	growth [8]	growth [9]	growth [10]	growth [11]	growth [12]	growth [13]	growth [14]	growth [15]	growth [16]	growth [17]	growth [18]	growth [19]	growth [20]
COC(=O)[C@@H](C)C[C@H](Cc1ccc(F)cc1)NC(=O)c1csc([C@@H](C[C@H](C(C)C)N(C)C(=O)[C@@H](NC(=O)[C@H]2CCCCN2C)C2CC2)OC(C)=O)n1	36%	43.2%	39.7%	12.2%	7% (active)	46.6%	-15.2% (active)	20.1%	13.5%	-73.1% (active)	13.1%	9.43% (active)	55.2%	13.3%	30.9%	2.38% (active)	-4.81% (active)	1.41% (active)		
COC(=O)C1OC(Oc2ccc(N(CCCl)CCCl)cc2)C(OC(C)=O)C(OC(C)=O)C1OC(C)=O (stereo unspecified)	92.9%	96.7%	108%	94.4%	29.3%	78%	67.9%	75.9%	75%	95.3%	104%	94.6%	96.1%	88.5%	79.1%	53.1%	70.9%	102%	79.6%	
CCCCN1CCCC[C@@H]1C(=O)N[C@H](C(=O)N(C)[C@H](CCc1nc(C(=O)N[C@@H](Cc2ccccc2)C[C@H](C)C(=O)OC)cs1)C(C)C)[C@@H](C)CC	62.6%	84%	71.1%	56.9%	57.5%	22.2%	25.1%	58.8%	66.8%	22.3%	79.2%	34%	48.5%	59.6%	64.4%	26.3%	84%	48.6%		
CN1C(=O)C23CC4(C56CC78SSC(CO)(C(=O)N7C5Nc5ccccc56)N(C)C8=O)c5ccccc5NC4N2C(=O)C1(CO)SS3 (stereo unspecified)	-72.9% (active)	-100% (active)	-94.5% (active)	-86.4% (active)	-89.4% (active)	-99% (active)	-85.9% (active)	-88.5% (active)	-97.4% (active)	-87.8% (active)	-100% (active)	-30.3% (active)	-76.7% (active)	-94.1% (active)	-97.8% (active)	-93.8% (active)	-86.4% (active)	-83.3% (active)	-94.9% (active)	
CC1(C)[C@H](O)[C@H](F)C[C@@]2(C)Oc3ccc(C(=O)Nc4ccc5c(c4)NC(=O)C54CCN(CCCCC#N)CC4)cc3C[C@H]12	55.4%	69.9%	91.9%	12.8%	21.3%	41.7%	-4.72% (active)	19.5%	21.5%	-23.7% (active)	48.5%	2.93% (active)	13.5%	28.8%	43.6%	-59.6% (active)	8.86% (active)	-6.54% (active)		
C/C=C(\C)C(=O)O[C@@H]1C(O)[C@H]2OC(COC(=O)CCC(=O)CCCCCC[C@H](CCCCC)O[C@@H]3OC(C)[C@H](OC(C)=O)C(O)[C@H]3O2)[C@H]1OC(=O)/C=C/c1ccccc1 (stereo partly specified)	37.1%	1.09% (active)	27%	-2.42% (active)	15.9%	-11.4% (active)	20.9%	20.2%	5.52% (active)	-2.63% (active)	22.5%	30.2%	14.9%	-5.32% (active)	18.1%	-33.6% (active)	-9.75% (active)	-13.1% (active)		
COC(=O)[C@@H](C)C[C@H](Cc1ccc(F)cc1)NC(=O)c1csc([C@@H](C[C@H](C(C)C)N(C)C(=O)[C@@H](NC(=O)[C@H]2CCCCN2C)C(C)C)OC(C)=O)n1	35.2%	27.3%	38%	6.77% (active)	6.06% (active)	26.7%	-13.9% (active)	16.6%	13.2%	-68.8% (active)	13.5%	8.92% (active)	47%	4.87% (active)	27%	8.69% (active)	-6.38% (active)	-5.96% (active)		
COC(=O)[C@@H](C)C[C@H](Cc1ccccc1)NC(=O)c1csc(CC[C@H](C(C)C)N(C)C(=O)[C@@H](NC(=O)[C@H]2CCCCN2C)C(C)C)n1	32.4%	50.2%	44.4%	21.7%	6.76% (active)	52.8%	-12.9% (active)	19%	10.9%	-38.9% (active)	10.8%	6.9% (active)	61.2%	14.2%	27%	-6.82% (active)	-9.08% (active)	-13.3% (active)		
CCCCCC1(CCBr)C(=O)NC(=O)NC1=O	109%	104%	118%	107%	108%	85.1%	100%	98.3%	95.9%	110%	109%	94.1%	108%	107%			96.6%		91%	107%
C[C@]12CCc3nc(Nc4ccccc4F)sc3C1=CC[C@@H]1[C@@H]2CC[C@]2(C)C(=O)CC[C@@H]12	77.7%	85.9%	86.5%	87.2%	60.3%	116%	79.1%	76.7%	38.5%	75.7%	28.4%	21.7%	75.7%	92.5%	78.8%	51%	41.4%	75.1%	90.7%	
O=P1(NCCCl)OCCCN1CCCl (stereo unspecified)	107%	109%	106%	108%	109%	97.4%	99.5%	121%	93.5%	112%	110%	95.8%	120%	120%	109%	99.2%	98.3%	106%	116%	
COC1=CC(=O)O[C@@H](/C=C/c2ccc3c(c2)OCO3)C1	117%	92.8%	97.5%	112%	118%	60.9%	98.3%	97%	112%	125%	141%	93.9%	119%	107%	111%	122%	107%	109%	120%	
Cc1ccc(Nc2nc3c(s2)C2=CC[C@@H]4[C@H](CC[C@]5(C)C(=O)CC[C@@H]45)[C@@]2(C)CC3)cc1	58.4%	69.5%	61.8%	43.4%	38.9%	78.6%	56.3%	55.8%	9.1% (active)	63.5%	46.5%	19.8%	70%	52.8%	56.3%	5.48% (active)	3.73% (active)	62.2%	80.3%	
ClCCN(CCCl)c1ccc(/C=N/Nc2ncnc3nc[nH]c23)cc1	68.8%	79%	97.7%	82%	39.1%	81.3%	61%	87.7%	80.2%	90.5%	62.8%	61.2%	106%	96.2%	58.9%	57.8%	72.7%	76.7%	106%	
CC1(C)N=C(N)N=C(N)N1c1ccc(CCCCc2ccc(Cl)c(S(=O)(=O)F)c2)c(Cl)c1	20.4%	44.2%	45.5%	18.1%	16.3%	-0.0536% (active)	-14.7% (active)	15.4%	-20.2% (active)	36.3%	35.3%	9.3% (active)	17.4%	52.6%	18.7%	18.7%	14%	20.7%	18.3%	
O=C1OCC2=C1C(c1ccccc1)c1cc3c(cc1N2)OCO3 (stereo unspecified)	16.1%	-9.94% (active)	46.9%	15%	5.45% (active)	30.8%	-40.3% (active)	12.6%	15.9%	-65.7% (active)	-36.2% (active)	14.5%	58%	-1.65% (active)	10.4%	6.68% (active)	4.21% (active)	10%	35.2%	
